This excerpt belongs to a sample that is enriched for hits.
Tgondii IFNg: T. gondii growth inhibition with IFN-gamma, primary screen, cell-based | Toxoplasma gondii growth in IFN-gamma-treated host cells; stronger effect = lower value | activity change, negative = inhibition, % (test concentration not listed) | 3.8% of 69,000 active; in the data active = activity change below about -70%, passing the limit was not always enough;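 note: host cells are HeLa cells infected with Toxoplasma gondii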
* = called active by the depositor; i = inactive.

SMILES	Tgondii IFNg
CCCc1nnc(SCC(=O)c2ccc(Br)cc2)o1	27.8
C[C@@H](Oc1cc(-c2cnn(C3CCNCC3)c2)cnc1N)c1c(Cl)ccc(F)c1Cl	-77.5*
Cc1ccc(Cn2c(CN3CCC(C(=O)NCCCN4CCCC4)CC3)cc3ccccc32)cc1	-35.4
O=C(Cn1ncc2c(N3CCN(c4ccccn4)CC3)ncnc21)Nc1ccccc1Cl	96.9
COc1ccc2c3c([nH]c2c1)[C@H](CO)N(C(=O)Nc1ccc(F)cc1)CC31CCN(C(=O)Nc2ccc3c(c2)OCO3)CC1	i
Cc1oc(-c2cccc(Cl)c2)nc1CSc1nc2c(=O)[nH]cnc2n1C	6.4
CSc1sc(NC(=O)Nc2ccc(Cl)cc2)cc1S(=O)(=O)C(C)C	-84.0*
c1cc(-c2cccc(-n3cccn3)c2)cc(-n2cnnc2)c1	-1.5
